The sample as a whole holds a higher share of hits than the screen did.
TTR transcr act: increases transthyretin transcription; SH-SY5Y TTR promoter Gaussia luciferase, luminescence; 100% = recombinant luciferase protein wells; activation, % at 16.7 µM; 92,000 tested, 1.3% active;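 active means activation above the mean of all tested compounds plus 3 SD, cut at about 9.5% in these data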;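 further: cells exposed to compounds for one day before reading; 0% = median of all test compound wells on the plate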
HuH7 TTR inh: decreases TTR transcription in HuH7 cells in activator counter-screen; 1,100 tested, 4% active; inhibition, % at 16.7 µM; HuH7 TTR promoter-Gaussia luciferase reporter, luminescence; shares compounds with TTR transcr act;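 active means average inhibition above the solvent-only control wells' mean plus 3 SD, cut at about 15% in these data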;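 further: 0% = cells with DMSO only and 100% = cells with inhibitor control FD; inhibitors lower well luminescence so higher value means more inhibition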
TTR act confirm: human TTR transcription activation, confirmation; SHSY5Y TTR promoter Gaussia luciferase, luminescence; 100% = purified Lucia enzyme wells, no cells; activation, % at 16.7 µM; 1,100 tested, under 10 active; shares compounds with TTR transcr act;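 active means mean activation above a set limit taken from the earlier primary screen, cut at about 11% in these data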;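 further: 0% = DMSO-treated cells and 100% = recombinant Lucia luciferase without cells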
The depositor's hits bear a star.

SMILES	TTR transcr act	others
CC(=O)NC(C)c1cc(Cl)c2cccnc2c1O (stereo unspecified)	-6
COc1ccc(CCNC(=O)c2ccc(OC)c(OC)c2)cc1OC	2
Cc1ccc(Cl)cc1NC(=O)CN1CCOCC1	4
COC(=O)C1CCN(C(=O)/C=C/c2ccc3c(c2)OCO3)CC1	2
O=C(N/N=C/c1cccc([N+](=O)[O-])c1)c1ccc(CN2CCOCC2)cc1	3
COc1ccc(C(O)(C(C)C)C(CN2CCOCC2)c2ccc(Cl)cc2)cc1 (stereo unspecified)	0
Cc1ccc(Nc2ccc([N+](=O)[O-])cn2)cc1Cl	1
Cn1c(=O)c2c(ncn2CC(=O)N2CCN(S(=O)(=O)c3ccc(F)cc3)CC2)n(C)c1=O	-1
Cc1nc(SCC(=O)NC2CCS(=O)(=O)C2)c2c3c(sc2n1)CCC3 (stereo unspecified)	-1
Cc1ccc(OCC(O)CN2CCN(c3ccccn3)CC2)c(C)c1 (stereo unspecified)	-4
CC(C)CCN1NC2(CCCC(C)C2)NC1=S (stereo unspecified)	13*	HuH7 TTR inh=-1;TTR act confirm=-1
CN(C)CCNCc1ccccc1OC1CCCC1	21*	HuH7 TTR inh=-8;TTR act confirm=0
Cc1cc(C)n(-c2nc3ccccc3nc2N2CCCCCC2)n1	5
COc1ccc2[nH]c(C)c(C(=O)CN3CCOCC3)c2c1	16*	HuH7 TTR inh=-10;TTR act confirm=0
COC(=O)c1ccc(CNC(=O)c2cc(COc3cncc(Cl)c3)on2)cc1	-1
Cc1ccc(NC(=O)COC(=O)CCc2c[nH]c3ccccc23)cc1[N+](=O)[O-]	-1
C[C@H](CO)N1C[C@H](C)[C@@H](CN(C)S(=O)(=O)c2cccs2)OCc2cn(nn2)CCCC1=O	1
COc1ccc(N(C(C)C(=O)N/N=C/c2ccc(OC)c(OC)c2)S(C)(=O)=O)cc1 (stereo unspecified)	-1
CCOC(=O)c1cnn2c(C)cc(-c3ccc(F)cc3)nc12	0
CC(C)(C)c1ccc(S(=O)(=O)N2CCN(Cc3cc4c(cc3O)OCO4)CC2)cc1	15*	HuH7 TTR inh=-7;TTR act confirm=1
O=C1C(C23CC4CC(CC(C4)C2)C3)C(=O)N(c2ccccc2)N1c1ccccc1	51*	HuH7 TTR inh=2;TTR act confirm=0
COc1cc(C2=NOC(C(=O)NC3CCCCC3)C2)cc(OC)c1OC (stereo unspecified)	0
O=C(CSC1=Nc2ccccc2C2CC=NN12)Nc1ccc(F)c(F)c1F (stereo unspecified)	-2
COc1ccc(S(=O)(=O)c2ccc(O)cc2)cc1	0
COCC(=O)Nc1nnc(-c2cccs2)s1	1
SMILES	TTR transcr act	others
O=C(CCCCCCCCC(=O)N/N=C/c1ccco1)N/N=C/c1ccco1	1
CC(=O)c1ccc(OCc2ccccc2)c(C)c1O	1
CCn1c(=O)c(C)nn2c3ccccc3nc12	-1
CCCn1c(=O)c(C(=O)Nc2cccc(C)c2)c(O)c2ccccc21	-1
CCCS(=O)(=O)N1CCN=C1SCc1cccnc1	15*	HuH7 TTR inh=-7;TTR act confirm=1
COCCCNCCCCOc1ccccc1-c1ccccc1	1
Cc1cc(/C=N/N2CCN(C)CC2)c(C)n1-c1ccccc1F	9.7*	HuH7 TTR inh=-12;TTR act confirm=1
COc1cc2c(cc1N/C=C(\C#N)c1nc(-c3ccccc3)cs1)oc1ccccc12	6
CCCCNC(=O)c1ccc2nc(CC)c(N(CC)CCOC)n2c1	2
O=C1C2C3C=CC(C4CC34)C2C(=O)N1c1cccc2ccccc12 (stereo unspecified)	-2
COC(=O)[C@]12C[C@H](CC(=O)NCC34CC5CC(CC(C5)C3)C4)C(=O)N(CCc3ccc(OC)c(OC)c3)C1=C[C@H](C(C)C)O[C@@H]2C1CC1	4
CC(C)CN(CCCNC(=O)CN1C(=O)COc2ccc(S(=O)(=O)N3CCC(C)CC3)cc21)CC(C)C	0
COc1ccc(CCNc2ccc([N+](=O)[O-])cn2)cc1	-1
COc1ccc(OC)c(NC(=O)C2CC2c2ccccc2)c1 (stereo unspecified)	-2
Cc1ccc(-c2nc3ncccn3c2NC(=O)c2ccccc2)cc1	0
Cc1cccc(-c2cc3nc(C)cc(NCCCn4ccnc4)n3n2)c1	0
CC(C)=C(c1ccc(Cl)cc1)c1c(N)ncnc1N	2
O=[N+]([O-])c1ccccc1OCc1nc(-c2cccs2)no1	12*	HuH7 TTR inh=-9;TTR act confirm=1
O=C(Nc1ccc2oc(-c3ccncc3)nc2c1)c1ccc(F)cc1	-1
O=C(Nc1nnc(-c2ccc3c(c2)CCCC3)o1)c1ccc(Cl)cc1Cl	-2
Cc1cccc(Nc2sc(C(=O)c3cc4cc(Cl)ccc4o3)c(N)c2C#N)c1	-1
Cc1cc(C(=O)N2CCc3ccccc32)n(-c2ccccc2)n1	10*	HuH7 TTR inh=21*;TTR act confirm=11*
Cc1occc1C(=O)O/N=C(\N)c1ccc(Cl)cc1	-1
C=CC[C@@H](CC(=O)N[C@H](CO)Cc1ccccc1)C(=O)N[C@@H](COC(=O)[C@@H](CC=C)Cc1ccc(F)cc1)Cc1ccccc1	4
O=c1[nH]ncc(N/N=C\c2ccncc2)c1Cl	2
SMILES	TTR transcr act	others
CC1CCC(=O)N(CCOc2ccccc2)CC1 (stereo unspecified)	1
O=C1CC(c2ccccc2)CC(=O)N1c1ccccc1	1
Cc1ccsc1C(=O)Nc1nnc(-c2ccco2)o1	16*	HuH7 TTR inh=0;TTR act confirm=0
CS(=O)(=O)c1ccccc1C(=O)Nc1cccc(-c2nc3ccccc3o2)c1	-1
COc1ccc(NC(=O)CCc2nc(-c3ccccc3F)no2)cc1	9.9*	HuH7 TTR inh=-17;TTR act confirm=0
CC(=O)c1ccc(N2C(=NC(=O)C3CCCO3)SC3CS(=O)(=O)CC32)cc1 (stereo unspecified)	-2
COc1cc(C2NC(=O)c3ccccc3O2)ccc1OC(C)C (stereo unspecified)	1
CCOC(=O)Cn1c(=O)oc2cc(S(=O)(=O)N3CCN(c4ccccn4)CC3)ccc21	-1
COc1ccccc1C(=O)C1CCCN(C(=O)c2ccc3c(c2)OCCO3)C1 (stereo unspecified)	1
CCn1cc(C(=O)OCC(=O)N2C(C)CCCC2C)c(=O)c2ccc(C)nc21 (stereo unspecified)	1
COc1ccc2c(c1OC)C(=O)OC2Nc1ccccc1S(=O)(=O)C(F)F (stereo unspecified)	1
CCN1C(=O)[C@H]2[C@@H](c3ccccc3)N[C@]3(CCCN(Cc4ccccc4)C3=O)[C@H]2C1=O	0
Cc1cc(C)c(C(=O)C[n+]2cccc(C(N)=O)c2)c(C)c1	14*	HuH7 TTR inh=-9;TTR act confirm=0
COc1ccc(NC(=O)c2oc3ccccc3c2CSC)cc1S(=O)(=O)N1CCOCC1	-1
CSCCC(NC(=O)C1CCC(C)CC1)C(=O)O (stereo unspecified)	58*	HuH7 TTR inh=7;TTR act confirm=3
O=C(Nc1ccc(F)cc1)Nc1c(-c2ccccc2)nc2ncccn12	-1
COc1ccc(C2N(C(=O)CN3CCOCC3)CCN2S(=O)(=O)c2ccccc2)cc1 (stereo unspecified)	-1
Cc1cc(N(C)C)c(C#N)c(NCc2ccccc2)n1	0
Cc1ccc(S(=O)(=O)C2(C(=O)NCc3ccc4c(c3)OCO4)CC2)cc1	3
CC(=O)Nc1cccc(-c2csc(N)n2)c1	9.7*	HuH7 TTR inh=-13;TTR act confirm=0
COc1ccc(NC(=O)CSc2nc3ccccc3c(=O)n2CCCN2CCOCC2)c(OC)c1	2

Source: PubChem
